Only a selection was taken, and hits are over-represented in it overall.
IDE exosite FP = displaces the probe from the exo-site of human IDE | P14735 | purified IDE, FL-6b probe fluorescence polarization; active compounds read low | z-score at 20 µM | 6.3% of 17,000 active | AID 1259349;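 active means z-score of -3 or lower, meaning strong loss of probe binding signal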;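 further: His-tagged human IDE residues 42-1019 made in E. coli with 30 nM FL-6b probe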
Target sequence (P14735 42-1019 limits assumed): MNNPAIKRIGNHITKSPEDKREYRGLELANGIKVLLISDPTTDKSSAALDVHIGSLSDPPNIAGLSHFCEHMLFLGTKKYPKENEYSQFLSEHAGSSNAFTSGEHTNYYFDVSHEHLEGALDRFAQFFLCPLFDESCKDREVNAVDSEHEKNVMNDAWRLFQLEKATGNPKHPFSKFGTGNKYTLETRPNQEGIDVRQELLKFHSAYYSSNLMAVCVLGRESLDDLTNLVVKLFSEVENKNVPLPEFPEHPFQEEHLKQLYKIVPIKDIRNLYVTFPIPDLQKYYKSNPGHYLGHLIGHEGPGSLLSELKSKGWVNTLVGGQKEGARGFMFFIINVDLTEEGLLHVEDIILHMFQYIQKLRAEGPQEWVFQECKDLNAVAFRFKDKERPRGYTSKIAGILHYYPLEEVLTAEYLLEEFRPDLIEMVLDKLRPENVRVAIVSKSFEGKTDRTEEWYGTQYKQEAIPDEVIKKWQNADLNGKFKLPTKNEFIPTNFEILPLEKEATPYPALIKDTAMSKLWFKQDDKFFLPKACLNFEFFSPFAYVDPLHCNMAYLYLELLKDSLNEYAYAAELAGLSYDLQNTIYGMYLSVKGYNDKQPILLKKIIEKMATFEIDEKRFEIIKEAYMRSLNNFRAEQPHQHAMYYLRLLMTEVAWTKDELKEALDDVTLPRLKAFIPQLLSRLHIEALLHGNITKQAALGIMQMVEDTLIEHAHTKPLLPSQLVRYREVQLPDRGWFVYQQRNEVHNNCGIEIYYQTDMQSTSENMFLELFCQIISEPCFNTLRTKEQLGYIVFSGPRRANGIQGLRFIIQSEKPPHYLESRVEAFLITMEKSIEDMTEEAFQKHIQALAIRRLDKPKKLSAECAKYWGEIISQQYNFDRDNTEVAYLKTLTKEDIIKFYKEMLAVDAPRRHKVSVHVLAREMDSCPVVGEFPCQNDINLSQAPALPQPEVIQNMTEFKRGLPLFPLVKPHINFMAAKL
Starred values were filed as active, the others as inactive.

SMILES	IDE exosite FP
CCCC#Cc1ccc([C@H]2[C@H]3CN(C(=O)NC4CCCC4)CC(=O)N3[C@H]2CO)cc1	-0.533
O=C1CN(Cc2ccccc2)C[C@@H]2[C@@H](c3ccc(-c4ccccc4F)cc3)[C@@H](CO)N12	-4.72*
CCC(=O)NC[C@H]1[C@H](c2ccc(C3=CCCC3)cc2)[C@H](CO)N1C(C)=O	-0.289
CC(C)NC(=O)N1CCCCN2[C@H](CO)[C@@H](c3ccc(C#C[C@@H](C)O)cc3)[C@@H]2C1	3.62
C[C@@H]1CN([C@@H](C)CO)S(=O)(=O)c2ccc(C#CC(C)(C)O)cc2O[C@H]1CN(C)Cc1ccc(F)cc1	0.798
O=C(c1ccccc1)N1CC(=O)N2[C@H](C1)[C@H](c1ccc(/C=C/c3ccccc3)cc1)[C@@H]2CO	-2.24
COc1ccccc1-c1ccc([C@@H]2[C@@H](CO)N3CCCCN(S(=O)(=O)c4cn(C)cn4)C[C@@H]23)cc1	-15.1*
Cn1cnc(S(=O)(=O)N2CCCCN3[C@H](CO)[C@H](c4ccc(-c5cccc(F)c5)cc4)[C@@H]3C2)c1	2.5
O=C(Cc1ccccn1)N1CC(=O)N2[C@@H](CO)[C@@H](c3ccc(-c4ccccc4)cc3)[C@@H]2C1	-5.63*
CC(C)C#Cc1ccc([C@@H]2[C@H](CO)N3CCCCN(CC4CC4)C[C@@H]23)cc1	1.25
COc1cccc(-c2ccc([C@H]3[C@H]4CN(S(=O)(=O)c5cn(C)cn5)CCCCN4[C@H]3CO)cc2)c1	-0.71
CC(C)NC(=O)N1CCCCN2[C@H](C1)[C@H](c1ccc(C#Cc3ccccc3)cc1)[C@@H]2CO	-12.5*
COc1ccc2c3c(n(C)c2c1)[C@H](CO)N(Cc1ccc(Cl)cc1)CC31CCN(CC2CC2)CC1	0.644
COc1ccccc1-c1ccc([C@H]2[C@H]3CN(C(=O)c4cccnc4)CCCCN3[C@H]2CO)cc1	0.567
COCC(=O)N1CC(=O)N2[C@@H](CO)[C@H](c3ccc(C#Cc4cccc(OC)c4)cc3)[C@@H]2C1	-4.95*
O=C(Nc1cccc(F)c1)N1CC(=O)N2[C@@H](CO)[C@@H](c3ccc(Br)cc3)[C@@H]2C1	1.32
COc1ccc2c3c(n(C)c2c1)[C@@H](CO)N(Cc1nccs1)CC31CCN(CC2CCCC2)CC1	1.44
CCS(=O)(=O)N1CC(=O)N2[C@H](CO)[C@@H](c3ccc(C#CC4CCCC4)cc3)[C@H]2C1	4.87
C/C=C/c1ccc([C@@H]2[C@@H](C#N)N(S(=O)(=O)c3cccc(F)c3)[C@@H]2CO)cc1	4.44
COCC(=O)N(C[C@@H]1N[C@H](CO)[C@H]1c1ccc(-c2cccnc2)cc1)C(C)C	0.288
CN(C)C(=O)c1ccc(-c2ccc([C@@H]3[C@@H](CO)N4CCCCN(C(=O)C5CC5)C[C@@H]34)cc2)cc1	2.58
COc1cccc(-c2ccc([C@@H]3[C@@H](CO)N4CCCCN(S(=O)(=O)c5cn(C)cn5)C[C@@H]34)cc2)c1	-14.1*
CN(C)CC(=O)N1[C@H](C#N)[C@@H](c2ccc(-c3ccccc3F)cc2)[C@@H]1CO	-2.65
COc1ccc(C#Cc2ccc([C@@H]3[C@H]4CN(C(=O)c5cccnc5)CC(=O)N4[C@H]3CO)cc2)cc1	-0.687
O=S(=O)(c1ccc(F)cc1)N1C[C@@H]2N[C@H](C1)C2c1ccc(/C=C/c2ccccc2)cc1 (some centres not stated)	0.825
SMILES	IDE exosite FP
O=C(C[C@H]1CC[C@H]2[C@@H](COC[C@H](O)CN2Cc2nccs2)O1)NCc1ccccc1Cl	-1.29
CC(C)C#Cc1ccc([C@@H]2[C@@H](CO)N3CCCCN(C(=O)NC(C)C)C[C@@H]23)cc1	1.07
O=C(Cc1ccccn1)N1CC(=O)N2[C@H](CO)[C@H](c3ccc(-c4ccc(F)cc4)cc3)[C@@H]2C1	-0.588
O=C(C1CC1)N1CC(=O)N2[C@H](CO)[C@@H](c3ccc(C#CCc4ccccc4)cc3)[C@@H]2C1	0.353
CCC(=O)N1CCCCN2[C@H](CO)[C@H](c3ccc(C#CCOC)cc3)[C@@H]2C1	1.3
O=C(Cc1cccnc1)N1CC(=O)N2[C@H](CO)[C@H](c3ccc(C4=CCCC4)cc3)[C@@H]2C1	0.892
O=C(C1CCC1)N1CC(=O)N2[C@@H](CO)[C@H](c3ccc(-c4cccnc4)cc3)[C@@H]2C1	1.11
O=C(C1CCOCC1)N1CC(=O)N2[C@H](C1)[C@@H](c1ccc(C#Cc3cccc(F)c3)cc1)[C@@H]2CO	-9.43*
COc1ccc(-c2ccc([C@@H]3[C@@H](CO)N4C(=O)CN(C(=O)NC(C)C)C[C@@H]34)cc2)cc1	0.863
COc1ccccc1NC(=O)N1C[C@@H](C)[C@H](OC)CN(C)C(=O)c2ccc(NC(=O)c3cc(C)on3)cc2OC[C@H]1C	0.0193
OC[C@H]1[C@@H](c2ccc(C#Cc3ccccc3)cc2)[C@H]2CN(Cc3cncnc3)CCCCN21	-0.515
Cc1ccccc1S(=O)(=O)N1CCCCN2[C@H](CO)[C@H](c3ccc(-c4cccnc4)cc3)[C@@H]2C1	0.855
COc1ccc(C#Cc2ccc([C@@H]3[C@@H](CO)N4C(=O)CN(C(=O)C5CCOCC5)C[C@@H]34)cc2)cc1	-0.35
Cc1ccc(-c2ccc([C@@H]3[C@@H](CO)N4CCCCN(C(=O)c5ccncc5)C[C@@H]34)cc2)cc1	2.7
CN1C(=O)c2cc(NC(=O)Cc3cccs3)ccc2OC[C@H]2O[C@@H](CC(=O)NCCc3ccncc3)CC[C@H]21	0.89
O=C(C1CCOCC1)N1CC(=O)N2[C@H](CO)[C@H](c3ccc(C#Cc4cccc(F)c4)cc3)[C@@H]2C1	-8.17*
CCC(=O)N1CCCCN2[C@H](CO)[C@H](c3ccc(C#Cc4ccccc4)cc3)[C@H]2C1	-4.71*
COc1cccc(C#Cc2ccc3c(c2)[C@@H]2[C@@H](CCN2C(=O)c2ccccc2F)[C@H](CO)N3)c1	2.03
CN(C)CC#Cc1ccc([C@@H]2[C@H]3CN(C(=O)c4ccc5c(c4)OCO5)CCCCN3[C@H]2CO)cc1	1.22
CO[C@H]1CN(C)C(=O)c2ccc(NC(C)=O)cc2OC[C@@H](C)N(Cc2cccc(F)c2)C[C@H]1C	0.977
CC(C)NC(=O)N1CCCCN2[C@H](C1)[C@@H](c1ccc(C#C[C@H](C)O)cc1)[C@@H]2CO	0.794
CC(C)C#Cc1ccc([C@@H]2[C@@H](CO)N3CCCCN(S(=O)(=O)Cc4ccccc4)C[C@H]23)cc1	1.18
COc1ccc(-c2ccc([C@H]3[C@@H](CO)N4C(=O)CN(C(=O)C5CCC5)C[C@@H]34)cc2)cc1	1.68
Cc1ccccc1-c1ccc([C@@H]2[C@H]3CN(S(C)(=O)=O)CCCCN3[C@H]2CO)cc1	-5.16*
N#C[C@H]1N[C@H](CO)[C@@H]1c1ccc(C2=CCCC2)cc1	0.0442
SMILES	IDE exosite FP
Cc1ccc(-c2ccc([C@H]3[C@H](CO)N4CCCCN(C(=O)c5ccncc5)C[C@@H]34)cc2)cc1	-0.738
C/C=C/c1ccc([C@@H]2[C@H](CO)N[C@H]2CNS(=O)(=O)c2ccccc2)cc1	-0.7
COc1ccccc1NC(=O)N1CC(=O)N2[C@H](CO)[C@H](c3ccc(C#CC4CC4)cc3)[C@@H]2C1	-0.842
COc1cccc(-c2ccc(C3[C@H]4CNC[C@@H]3N4C(=O)Nc3ccc4c(c3)OCO4)cc2)c1 (some centres not stated)	-2.84
CCCNC(=O)N1[C@H](CO)[C@@H](c2ccccc2-c2ccccc2F)[C@@H]1C#N	-0.678
O=C1CN(Cc2ccc(F)cc2)C[C@H]2[C@H](c3ccc(-c4ccccc4F)cc3)[C@@H](CO)N12	-1.24
CCC(=O)N1CCCCN2[C@H](C1)[C@@H](c1ccc(-c3cccc(C#N)c3)cc1)[C@@H]2CO	0.361

Bioassay records: PubChem, Broad Institute
